Measurements published in PubChem BioAssay.
Results filed as inconclusive are left out. Activity calls are given as the source filed them.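 How the source made its calls, unless noted: active means viability at or under a set limit in both replicates, limit being median viability minus 3 SD (cut at about 48% in these data, passing the limit was not always enough); inconclusive means at or under the limit in just one replicate; inactive means at or above the limit in both replicates.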

Assays:
[1] = reducers of endogenous Her2 protein level, primary screen, SKBR3 breast tumor cells, AlphaScreen, ATP viability (AID 461;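 active means Her2 level under about 52% in both replicate screens, with viability over 70% of control, limit read from the data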;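 on Her2 level: lower value means less Her2 protein in the cells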;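 on viability: percent of carrier control wells set as 100% viability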); conditions: 18-24 h, measured here: SKBR3 viability, ATP luminescence, at 10 µM
[2] = biological target: Receptor tyrosine-protein kinase erbB-2 (Homo sapiens) (UniProt P04626); test: as above; conditions: 18-24 h, at 10 µM, stronger effect = lower value
Sequence of Receptor tyrosine-protein kinase erbB-2 (Homo sapiens) (P04626 whole entry, looked up): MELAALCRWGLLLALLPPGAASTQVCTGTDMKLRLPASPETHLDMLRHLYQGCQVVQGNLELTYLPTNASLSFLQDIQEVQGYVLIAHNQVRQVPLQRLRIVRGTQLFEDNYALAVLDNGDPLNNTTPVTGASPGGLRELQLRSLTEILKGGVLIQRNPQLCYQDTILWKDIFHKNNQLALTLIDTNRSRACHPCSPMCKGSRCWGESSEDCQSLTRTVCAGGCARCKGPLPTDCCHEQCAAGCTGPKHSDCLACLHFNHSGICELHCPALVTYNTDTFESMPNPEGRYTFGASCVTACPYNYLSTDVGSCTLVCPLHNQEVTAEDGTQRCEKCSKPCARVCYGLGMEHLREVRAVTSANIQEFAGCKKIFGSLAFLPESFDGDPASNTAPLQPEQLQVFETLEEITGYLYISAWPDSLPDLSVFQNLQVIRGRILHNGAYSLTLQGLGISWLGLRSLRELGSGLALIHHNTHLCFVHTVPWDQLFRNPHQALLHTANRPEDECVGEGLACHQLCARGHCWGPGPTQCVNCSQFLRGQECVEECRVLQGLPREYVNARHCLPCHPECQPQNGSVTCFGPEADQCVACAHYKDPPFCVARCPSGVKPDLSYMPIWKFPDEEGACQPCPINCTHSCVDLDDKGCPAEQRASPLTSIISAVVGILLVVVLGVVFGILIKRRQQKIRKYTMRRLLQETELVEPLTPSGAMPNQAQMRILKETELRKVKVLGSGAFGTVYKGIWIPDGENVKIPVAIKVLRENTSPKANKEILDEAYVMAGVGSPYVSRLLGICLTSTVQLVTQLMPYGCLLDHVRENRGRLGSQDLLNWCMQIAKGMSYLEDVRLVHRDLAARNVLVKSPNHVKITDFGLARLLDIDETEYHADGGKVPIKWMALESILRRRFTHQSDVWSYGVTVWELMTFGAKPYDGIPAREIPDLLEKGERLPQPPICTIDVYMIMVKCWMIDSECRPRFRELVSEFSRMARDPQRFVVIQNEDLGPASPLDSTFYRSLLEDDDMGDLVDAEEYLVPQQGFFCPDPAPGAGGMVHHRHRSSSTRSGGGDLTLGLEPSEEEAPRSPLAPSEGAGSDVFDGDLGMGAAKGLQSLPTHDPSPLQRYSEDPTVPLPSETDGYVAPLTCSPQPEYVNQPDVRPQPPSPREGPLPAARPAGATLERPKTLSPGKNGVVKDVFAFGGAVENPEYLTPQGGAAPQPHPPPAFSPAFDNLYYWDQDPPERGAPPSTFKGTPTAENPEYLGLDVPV

[3] = SK-BR-3 cell growth inhibitors, pilot screen, 24 h, human (AID 572;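 active means viability at or below 10% of carrier control in both of two separate runs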;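 further: compound exposure lasted between 18 and 24 h rather than exactly 24 h; 100% = carrier-treated control wells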); conditions: SK-BR-3 viability, CellTiter-Glo luminescence, at 10 µM, stronger effect = lower value
[4] = HUVEC growth inhibition – cell-based, human, primary screen (AID 575;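 active means viability at or below 30% in both replicate assays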;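 further: 100% = median of untreated cell wells with 0.1% DMSO on each plate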); conditions: HUVEC proliferation, CellTiter-Glo luminescence, 72 h; at 10 µM; stronger effect = lower value
[5] = growth inhibitors of H69AR lung tumor, primary screen, human, duplicate replicates (AID 580); conditions: H69AR lung tumor cells viability, ATP luminescence, 72 h; at 10 µM; stronger effect = lower value;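 further: 100% = mean luminescence of untreated wells and 0% = no signal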
[6] = reversal of MRP1-mediated doxorubicin resistance, pilot screen, H69AR cells, doxorubicin co-treatment (AID 601;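 active means viability loss from added drug above about 55%, and viability with drug at most 40%, in both replicates, limit read from the data, passing the limit was not always enough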); conditions: CellTiter-Glo, 72 h, at 10 µM; for differential viability (reversal): stronger effect = higher value
[7] = 384-well plate pilot, post-Golgi transport modulator project, inhibition of yeast transport mutant growth (AID 636; in the data active means inhibition above about 31%); conditions: absorbance 615 nm, about 18 h, stronger effect = higher value
[8] = growth suppression of yeast trafficking mutant, preliminary HTS, modulators of trafficking downstream of Golgi apparatus project, 1536-format plate, OD 615 nm (AID 637; in the data active means inhibition above about 30%); conditions: yeast transport mutant growth, absorbance 615 nm, 18 h; stronger effect = higher value
[9] = OD615 S. cerevisiae growth inhibition, permissive medium, pilot counter-assay, permissive growth control for S. cerevisiae lifespan shortening project (AID 705;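 active means growth inhibition above 25% in both replicates, a cutoff set 3 SD above the mean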); conditions: OD615, 24 h, at 10 µM, stronger effect = higher value
[10] = Restrictive medium S. cerevisiae growth inhibition, OD615, pilot screen of yeast lifespan reduction project, restrictive growth control (AID 706;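 active means growth inhibition above a set limit, 3 SD over mean compound inhibition, in both replicates, cut at about 43% in these data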;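 further: modified DeaD lifespan yeast strain shifted to restrictive glucose medium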); conditions: OD615, 48 h, at 10 µM, stronger effect = higher value
[11] = viability gain of MRP-1-high H69AR cells under doxorubicin, pilot screen, MRP-1 activator project, CellTiter-Glo, duplicate (AID 807;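 active means viability increase at or above a cutoff of the median across tested compounds plus 3 SD, cut at about 8.5% in these data, passing the limit was not always enough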;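 further: compound pretreatment 18-22 h then 72 h combined with doxorubicin; 0% = doxorubicin alone and 100% = vehicle without doxorubicin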); conditions: H69AR viability with doxorubicin, CellTiter-Glo luminescence; at 10 µM; stronger effect = higher value
[12] = growth suppression of beta-catenin knockout HCT116, pilot screen, human colon tumor cells (AID 823;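 active means cell viability at or below a set limit in both duplicate runs, the limit being the all-compound median minus 4 SD, cut at about 23% in these data, passing the limit was not always enough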;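 further: 0% = wells killed by 20 µM Hyamine and 100% = untreated DMSO cell wells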); conditions: CellTiter-Glo, 60 h, at 10 µM, stronger effect = lower value
[13] = growth suppression of PTEN-deleted HCT116, pilot screen, cell-based, HCT116 clonal line, CellTiter-Glo (AID 824;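 active means viability at or below 27.92% in each of two runs, the all-compound median minus 4 SD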;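 further: 0% = 20 µM Hyamine control and 100% = vehicle cell control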); conditions: 60 h, at 10 µM, stronger effect = lower value
[14] = inhibitors of the yeast RAM network, pilot screen, dse1pr::URA3 reporter, 5-FOA selection (AID 869;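 active means inhibition over a set limit, the all-compound mean plus 3 SD, in both replicate runs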;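 further: 0% = DMSO wells with no growth and 100% = 10 µM 1-NA-PP1 with full growth; RAM network block rescues cells from 5-FOA so hits raise OD615 growth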); conditions: S. cerevisiae dse1pr::URA3 5-FOA growth, OD615, 2 d; at 10 µM; stronger effect = higher value; strain carries analog-sensitive mutant Cbk1 kinase
[15] = RAM signaling pathway blockade in yeast – S. cerevisiae, Pdr1DBD-CYC8 efflux-inhibited sensitized strain, primary screen (AID 1298;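 active means RAM network inhibition above 8.4% in each of two replicates, 3 SD over the compound average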;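 further: 0% = DMSO untreated cells without growth and 100% = 10 µM 1-NA-PP1 full growth; higher means more yeast growth rescued from 5-FOA killing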); conditions: S. cerevisiae cbk1-as DSE1-URA3 strain, 5-FOA growth OD615, 2 d; at 50 µM; stronger effect = higher value
[16] = H69AR cells + 2 uM doxorubicin, measured here: viability with 2 uM doxorubicin, stronger effect = lower value
[17] = H69AR cells, compound alone cytotoxicity

Structure (SMILES) | viability [1] [%] | Her2 level [2] | viability [3] | viability [4] | viability [5] | differential viability (reversal) ([6]; H69AR cells + 2 uM doxorubicin) | viability [6, 16] [%] | viability [6, 17] [%] | inhibition [7] | inhibition [8] | growth inhibition [9] | growth inhibition [10] | viability increase [11] | viability [12] | viability [13] | inhibition [14] | RAM network inhibition [15]
CCOC(=O)N1CCN(c2cc(=O)n(-c3ccccc3Cl)c(=O)[nH]2)CC1 | 98.5 | 124% (inactive) | 98.5% (inactive) | 100% (inactive) | 86.9% (inactive) | -3.22% (inactive) | 90.1 | 86.9 | 0.27% (inactive) | 12.5% (inactive) | -9.94% (inactive) | -0.995% (inactive) | 1.69% (inactive) | 96.8% (inactive) | 105% (inactive) | 0.77% (inactive) | 4.58% (inactive)
Cc1cccc(Cn2c(SCCN3CCCCC3)nc3c2c(=O)[nH]c(=O)n3C)c1 | 75 | 96.5% (inactive) | 75% (inactive) | 75.6% (inactive) | 73.7% (inactive) | -6.01% (inactive) | 79.8 | 73.7 | -1.73% (inactive) | 5.5% (inactive) | -16.1% (inactive) | -11.3% (inactive) | -2.89% (inactive) | 92.4% (inactive) | 83.1% (inactive) | 2.78% (inactive) | 0.26% (inactive)
CCOC(=O)c1ccc(NCc2nc3ccccc3[nH]2)cc1 | 88.5 | 97% (inactive) | 88.5% (inactive) | 86% (inactive) | 105% (inactive) | 15.1% (inactive) | 89.7 | 105 | 0.93% (inactive) | -2.62% (inactive) | -1.66% (inactive) | -8.54% (inactive) | -5.9% (inactive) | 86.8% (inactive) | 76.8% (inactive) | 1.83% (inactive) | 2.11% (inactive)
CCOC(=O)N1CCC(NC(=O)Cn2c3c(c(-c4ccccc4Cl)cc2=O)CCC3)CC1 | 94.5 | 92.5% (inactive) | 94.5% (inactive) | 123% (inactive) | 89.7% (inactive) | 0.145% (inactive) | 89.6 | 89.7 | -6.67% (inactive) | -1.67% (inactive) | -9.94% (inactive) | -0.355% (inactive) | -0.33% (inactive) | 88.8% (inactive) | 91.9% (inactive) | 2.06% (inactive) | 4.05% (inactive)
Cc1ccccc1NC(=O)C1CCCN(S(=O)(=O)c2cccc3cccnc23)C1 (stereo not drawn) | 90.5 | 96.5% (inactive) | 90.5% (inactive) | 94.6% (inactive) | 93.2% (inactive) | 0.99% (inactive) | 92.2 | 93.2 | -1.73% (inactive) | -5.25% (inactive) | -13.1% (inactive) | -16.6% (inactive) | -2.23% (inactive) | 82.1% (inactive) | 81.2% (inactive) | 3.01% (inactive) | 1.93% (inactive)
COc1c(C(=O)Nc2c(C)n(C)n(-c3ccccc3)c2=O)ccc2ccccc12 | 97 | 104% (inactive) | 97% (inactive) | 99.3% (inactive) | 113% (inactive) | 25.5% (inactive) | 87 | 113 | -1.07% (inactive) | -6.45% (inactive) | -2.42% (inactive) | -6.28% (inactive) | -0.81% (inactive) | 98.8% (inactive) | 98.3% (inactive) | 0.775% (inactive) | 4.37% (inactive)
Cc1cccc(C2CC(c3ccc(Cl)cc3)Nc3nc(N)nn32)c1 (stereo not drawn) | 91 | 113% (inactive) | 91% (inactive) | 103% (inactive) | 96.6% (inactive) | -10.4% (inactive) | 107 | 96.6 | 0.4% (inactive) | -5.25% (inactive) | 0.43% (inactive) | 23.9% (inactive) | 4.33% (inactive) | 82.1% (inactive) | 74.9% (inactive) | 0.01% (inactive) | 3.62% (inactive)
CCOC(=O)c1c(C)n(C)c2c(C)cc(O)c(OC(C)=O)c12 | 93 | 83.5% (inactive) | 93% (inactive) | 103% (inactive) | 101% (inactive) | 13.4% (inactive) | 87.3 | 101 | -3.9% (inactive) | 0.5% (inactive) | -11.9% (inactive) | -6.75% (inactive) | -5.24% (inactive) | 78.5% (inactive) | 86.8% (inactive) | 1.42% (inactive) | 1.23% (inactive)
COc1ccc(OC)c(NC(=O)c2nnn(Cc3ccc(Br)cc3F)c2N)c1 | 80 | 88% (inactive) | 80% (inactive) | 40.9% (inactive) | 75.7% (inactive) | 16.7% (inactive) | 58.9 | 75.7 | 1.07% (inactive) | -0.49% (inactive) | -0.51% (inactive) | -7.43% (inactive) | 0.57% (inactive) | 69.5% (inactive) | 66.1% (inactive) | 1.21% (inactive) | 4.25% (inactive)
O=C(CC1(O)C(=O)Nc2ccccc21)c1ccc2c(c1)OCO2 (stereo not drawn) | 104 | 93.5% (inactive) | 104% (inactive) | 87.5% (inactive) | 76.3% (inactive) | -12.3% (inactive) | 88.5 | 76.3 | 0.78% (inactive) | -3% (inactive) | -7.81% (inactive) | -21.3% (inactive) | -2.13% (inactive) | 97.2% (inactive) | 96.5% (inactive) | 2.9% (inactive) | 4.82% (inactive)
COc1cccc(NC(=O)CSc2nnc(Cc3cccn3C)n2-c2ccc(F)cc2)c1 | 94.5 | 115% (inactive) | 94.5% (inactive) | 85.7% (inactive) | 78.2% (inactive) | -8.06% (inactive) | 86.2 | 78.2 | -7.73% (inactive) | -8% (inactive) | 0.385% (inactive) | 13.1% (inactive) | -4.32% (inactive) | 88.9% (inactive) | 90.1% (inactive) | 1.09% (inactive) | 6.98% (inactive)
COc1ccc(NS(=O)(=O)c2ccc(NC(C)=O)cc2)cc1OC | 98.5 | 99% (inactive) | 98.5% (inactive) | 83.5% (inactive) | 94.5% (inactive) | 4.97% (inactive) | 89.5 | 94.5 | 2.69% (inactive) | 35.7% (active) | 0.65% (inactive) | -9.44% (inactive) | 0.44% (inactive) | 85.4% (inactive) | 85.2% (inactive) | 1.85% (inactive) | -1.59% (inactive)
O=C(NC1CCCCCC1)c1c(F)c(F)c(F)c(F)c1F | 76.5 | 92% (inactive) | 76.5% (inactive) | 78.9% (inactive) | 101% (inactive) | 15.7% (inactive) | 85.2 | 101 | 0.26% (inactive) | -8.67% (inactive) | 4.54% (inactive) | 7.52% (inactive) | -3.82% (inactive) | 91.8% (inactive) | 93.5% (inactive) | 1.01% (inactive) | -1.79% (inactive)
CCOC(=O)c1sc2nc(NC(=O)COc3ccccc3)sc2c1C | 78.5 | 123% (inactive) | 78.5% (inactive) | 74.1% (inactive) | 69.4% (inactive) | -10% (inactive) | 79.5 | 69.4 | 3.72% (inactive) | -0.33% (inactive) | -2.58% (inactive) | -19.8% (inactive) | 1.51% (inactive) | 109% (inactive) | 98.4% (inactive) | 2.67% (inactive) | 0.88% (inactive)
Cc1nc2ccc(S(=O)(=O)NC(C(=O)Nc3nccs3)C(C)C)cc2s1 (stereo not drawn) | 87 | 93% (inactive) | 87% (inactive) | 91.6% (inactive) | 95.7% (inactive) | 5.42% (inactive) | 90.3 | 95.7 | 0.13% (inactive) | -0.17% (inactive) | -5.25% (inactive) | 2.78% (inactive) | -1.85% (inactive) | 101% (inactive) | 104% (inactive) | 1.99% (inactive) | 1.91% (inactive)
COc1ccc(CCNC(=O)c2cnn3ccccc23)c(OC)c1OC | 92.5 | 98.5% (inactive) | 92.5% (inactive) | 78.8% (inactive) | 96.5% (inactive) | -0.525% (inactive) | 97 | 96.5 | -5.6% (inactive) | -2.67% (inactive) | -9.7% (inactive) | -2.3% (inactive) | -1.15% (inactive) | 101% (inactive) | 87.8% (inactive) | 1.33% (inactive) | 3.06% (inactive)
CCOC(=O)C1CCCN(C(=O)c2cn(C)c(=O)c3cc(OC)c(OC)cc23)C1 (stereo not drawn) | 96.5 | 99.5% (inactive) | 96.5% (inactive) | 94.2% (inactive) | 91% (inactive) | -9.49% (inactive) | 101 | 91 | -3.38% (inactive) | 4.43% (inactive) | -11.5% (inactive) | -4.87% (inactive) | -3.62% (inactive) | 97% (inactive) | 90.7% (inactive) | 1.17% (inactive) | 1.13% (inactive)
O=S(=O)(c1ccc(F)cc1)N1CCC(N2CCCC2)CC1 | 104 | 96% (inactive) | 104% (inactive) | 89% (inactive) | 91.2% (inactive) | 10.3% (inactive) | 80.9 | 91.2 | -4.4% (inactive) | 3.67% (inactive) | -0.015% (inactive) | -5.88% (inactive) | -2.89% (inactive) | 96.2% (inactive) | 95.9% (inactive) | 1.23% (inactive) | 0.93% (inactive)
COc1ccc(OC)c(NC(=O)c2cn(C)c(=O)c3cc(OC)c(OC)cc23)c1 | 104 | 104% (inactive) | 104% (inactive) | 97.2% (inactive) | 93.8% (inactive) | 5.68% (inactive) | 88.1 | 93.8 | -0.41% (inactive) | 28.7% (inactive) | -17.3% (inactive) | -19.3% (inactive) | -4.55% (inactive) | 99.6% (inactive) | 96.7% (inactive) | 0.435% (inactive) | 3.89% (inactive)
